The panel holds about 83,000 compounds, 20% with a hit somewhere; the sample as a whole holds those more often.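 Results are percent growth after 48 hours of single-concentration exposure. 100 means growth as in untreated cells, lower positive values show inhibition; negative values down to -100 show cell death.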 Active and inactive are the calls of the source. The calls were made as follows: active = growth percent below 10; inactive = the rest.
Key:
Assay in all cases: NCI-60 one-dose screen, 48 h (100 = growth as untreated, 0 = no growth, -100 = all killed)
Conditions in all cases: 10 µM unless noted
NCI-H23 lung = test system: NCI-H23 lung
NCI-H322M lung = test system: NCI-H322M lung
HOP-62 NSCLC = test system: HOP-62 NSCLC
NCI-H460 lung = test system: NCI-H460 lung
HOP-92 NSCLC = test system: HOP-92 NSCLC
NCI-H522 lung = test system: NCI-H522 lung
A549/ATCC NSCLC = test system: A549/ATCC NSCLC
786-0 renal = test system: 786-0 renal
COLO 205 colon = test system: COLO 205 colon
DU-145 prostate = test system: DU-145 prostate
K-562 leukemia = test system: K-562 leukemia
MALME-3M melanoma = test system: MALME-3M melanoma
MDA-MB-231 breast = test system: MDA-MB-231 breast
RXF 393 renal = test system: RXF 393 renal
SF-268 CNS = test system: SF-268 CNS
SF-295 CNS = test system: SF-295 CNS
SF-539 CNS = test system: SF-539 CNS
UACC-257 melanoma = test system: UACC-257 melanoma
M14 melanoma = test system: M14 melanoma

Measured: growth

O=[N+]([O-])c1cc(I)cc([N+](=O)[O-])c1
inactive: NCI-H23 lung 95.9% | NCI-H322M lung 111% | HOP-62 NSCLC 133% | NCI-H460 lung 111% | HOP-92 NSCLC 131% | NCI-H522 lung 85.5% | A549/ATCC NSCLC 99.5% | 786-0 renal 112% | COLO 205 colon 111% | DU-145 prostate 105% | K-562 leukemia 97.9% | MALME-3M melanoma 101% | MDA-MB-231 breast 95.7% | RXF 393 renal 111% | SF-268 CNS 94.2% | SF-295 CNS 110% | SF-539 CNS 101% | UACC-257 melanoma 98% | M14 melanoma 98.8%

COc1ccc(/C=C\c2cc(OC)c(OC)c(OC)c2)c(NS(=O)(=O)c2ccc(F)cc2)c1O
inactive: NCI-H23 lung 27.4% | NCI-H322M lung 53.6% | HOP-62 NSCLC 71.3% | HOP-92 NSCLC 43.3% | A549/ATCC NSCLC 23.9% | 786-0 renal 18.4% | K-562 leukemia 18.3% | MALME-3M melanoma 94.3% | RXF 393 renal 23.5% | SF-268 CNS 15.1% | UACC-257 melanoma 66.5%
active: NCI-H460 lung 5.54% | NCI-H522 lung -18.6% | COLO 205 colon 0.893% | DU-145 prostate -19.1% | MDA-MB-231 breast 8.05% | SF-295 CNS 4.99% | SF-539 CNS 2.76% | M14 melanoma 6.43%

C=C(C)[C@@]12OC3(/C=C/C=C/CCCCC)O[C@@H]1[C@@H]1[C@@H]4O[C@]4(CO)[C@@H](O)[C@]4(O)C(=O)C(C)=C[C@H]4[C@@]1(O3)[C@H](C)[C@H]2OC(=O)c1ccccc1
active: COLO 205 colon 4.17%
inactive: NCI-H23 lung 46.3% | NCI-H322M lung 76.6% | HOP-62 NSCLC 22.5% | NCI-H460 lung 22.1% | HOP-92 NSCLC 35.1% | NCI-H522 lung 78.8% | A549/ATCC NSCLC 32.8% | 786-0 renal 45.8% | DU-145 prostate 38.4% | K-562 leukemia 24.9% | MALME-3M melanoma 88.3% | MDA-MB-231 breast 52% | RXF 393 renal 71% | SF-268 CNS 40.7% | SF-295 CNS 39.6% | SF-539 CNS 63.8% | UACC-257 melanoma 97% | M14 melanoma 36.3%

CCOC(=O)CCN(C)C1=Nc2ccc(Cl)cc2C(c2ccccc2)=[N+]([O-])C1
inactive: NCI-H23 lung 101% | NCI-H322M lung 98.4% | HOP-62 NSCLC 96.6% | NCI-H460 lung 106% | HOP-92 NSCLC 98.6% | NCI-H522 lung 70.9% | A549/ATCC NSCLC 100% | 786-0 renal 117% | COLO 205 colon 129% | DU-145 prostate 106% | K-562 leukemia 96.8% | MALME-3M melanoma 101% | MDA-MB-231 breast 97.9% | RXF 393 renal 105% | SF-268 CNS 99.6% | SF-295 CNS 102% | SF-539 CNS 107% | UACC-257 melanoma 105% | M14 melanoma 113%

COc1cc2c(cc1OCCCn1c(-c3ccccn3)nc3ccccc31)N=C[C@@H]1CCCN1C2=O
inactive: NCI-H23 lung 15% | NCI-H322M lung 25.7% | HOP-62 NSCLC 18% | A549/ATCC NSCLC 20% | DU-145 prostate 26% | K-562 leukemia 17.4% | SF-268 CNS 10.4% | SF-539 CNS 14.3% | M14 melanoma 10.5%
active: NCI-H460 lung -22.7% | HOP-92 NSCLC -59.6% | NCI-H522 lung -5.46% | 786-0 renal -33.7% | COLO 205 colon 9.33% | MALME-3M melanoma -9.03% | MDA-MB-231 breast 6.19% | RXF 393 renal -11.8% | SF-295 CNS -3.07%

O=C1N[C@@H]2[C@@H](O)[C@@H](O)[C@H](O)C[C@H]2c2cc3c(c(O)c21)OCO3
active: NCI-H23 lung -14.9% | NCI-H322M lung -14.7% | HOP-62 NSCLC -18.9% | NCI-H460 lung -15.1% | HOP-92 NSCLC -19% | NCI-H522 lung -32.6% | A549/ATCC NSCLC -8.4% | 786-0 renal -10.8% | COLO 205 colon -38.2% | DU-145 prostate -19.1% | K-562 leukemia 1.86% | MALME-3M melanoma -48.7% | MDA-MB-231 breast -27.9% | RXF 393 renal -37.3% | SF-268 CNS -4.43% | SF-295 CNS -11.5% | SF-539 CNS -29.7% | UACC-257 melanoma -21.8% | M14 melanoma -81.7%

O=c1[nH]c2ccc([N+](=O)[O-])cc2c(=O)o1
inactive: NCI-H23 lung 101% | NCI-H322M lung 97.6% | HOP-62 NSCLC 103% | NCI-H460 lung 103% | HOP-92 NSCLC 79.5% | NCI-H522 lung 100% | A549/ATCC NSCLC 107% | 786-0 renal 112% | COLO 205 colon 109% | DU-145 prostate 117% | MALME-3M melanoma 106% | MDA-MB-231 breast 107% | RXF 393 renal 101% | SF-295 CNS 105% | SF-539 CNS 102% | UACC-257 melanoma 104% | M14 melanoma 108%

COc1ccc(C(O)(C(=O)O)c2ccc(OC)cc2)cc1
inactive: NCI-H23 lung 89.8% | NCI-H322M lung 102% | HOP-62 NSCLC 91% | NCI-H460 lung 97.2% | HOP-92 NSCLC 95.1% | NCI-H522 lung 62% | A549/ATCC NSCLC 71.6% | 786-0 renal 94.8% | COLO 205 colon 102% | DU-145 prostate 104% | K-562 leukemia 87.8% | MALME-3M melanoma 105% | MDA-MB-231 breast 85.7% | RXF 393 renal 109% | SF-268 CNS 95.3% | SF-295 CNS 87.1% | SF-539 CNS 86.8% | UACC-257 melanoma 90.6% | M14 melanoma 86.2%

O=NN1CCCc2cccc(O)c21
inactive: NCI-H322M lung 41.8% | HOP-62 NSCLC 31.9% | HOP-92 NSCLC 71.6% | A549/ATCC NSCLC 37.6% | 786-0 renal 27.2% | COLO 205 colon 94% | DU-145 prostate 10.8% | MALME-3M melanoma 38.3% | MDA-MB-231 breast 78.8% | SF-268 CNS 27.8% | SF-295 CNS 31% | UACC-257 melanoma 57.4% | M14 melanoma 22.2%
active: NCI-H23 lung -6.22% | NCI-H460 lung 4.79% | NCI-H522 lung -21.7% | K-562 leukemia 9.43% | RXF 393 renal -4.04% | SF-539 CNS -32.8%

CNC(=O)Oc1ccc(C(C)(C)C)cc1OC(=O)NC
inactive: NCI-H23 lung 100% | NCI-H322M lung 112% | HOP-62 NSCLC 88.7% | NCI-H460 lung 102% | HOP-92 NSCLC 95.2% | NCI-H522 lung 84.8% | A549/ATCC NSCLC 90.5% | 786-0 renal 89.4% | COLO 205 colon 87% | DU-145 prostate 105% | K-562 leukemia 97.6% | MALME-3M melanoma 104% | MDA-MB-231 breast 105% | RXF 393 renal 108% | SF-268 CNS 105% | SF-295 CNS 98.6% | SF-539 CNS 103% | UACC-257 melanoma 92% | M14 melanoma 93.3%

Reference: PubChem BioAssay (NCI)
